Where a name gives a salt, the structure may show the parent alone.
Legend:
Conditions in all cases: incubation time: 27 h, anaerobic, 37 °C;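 for the amine columns active = adjusted P below 0.05 in both replicates with a change the same way and a mean fold change under 0.8 or over 1.25; inactive = the rest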
[1] = system: Clostridium sporogenes DSM 1664; assay: growth (OD595) fold change vs plate DMSO controls (fold change (ratio)); higher = more growth
Method in brief: (§1)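 Anaerobic mGAM cultures in 96-well plates were grown for 27 h at 37 °C, and absorbance was then read at 595 nm. After blank and compound background correction with 20 µM compound solutions in water, a calibration factor of 5 gave OD. Growth is the fold change relative to the median of each plate's DMSO controls. Values are means of 2 biological replicates, with fold changes above 1.5 set to NA.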

Escherichia coli IAI1 [2] = assay: as above
Method in brief: as §1

[3] = system: Klebsiella aerogenes DSM 30053; assay: as above
Method in brief: as §1

[4] = system: Ruminococcus gnavus DSM 108212; assay: as above
Method in brief: as §1

[5] = system: Klebsiella aerogenes DSM 30053; assay: fold change of Histamine concentration vs plate DMSO controls (fold change (ratio)); higher = more amine produced, active = hit call of the paper (significant change in both replicates, either direction)
Method in brief: (§2)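 Extracts of whole anaerobic mGAM cultures were analysed for amines by LC–triple-quadrupole MS with dynamic MRM and external calibration curves, with drift corrected within batch. Four gut strains were grown at 37 °C for 27 h in 80 µL wells with compounds at 20 µM final, sweeteners at 50 µM final. Each value expresses fold change over plate DMSO controls. The average of 2 biological replicates is shown.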

[6] = system: Clostridium sporogenes DSM 1664; assay: fold change of Tryptamine concentration vs plate DMSO controls (fold change (ratio)); higher = more amine produced, active = hit call of the paper (significant change in both replicates, either direction)
Method in brief: as §2

[7] = system: Ruminococcus gnavus DSM 108212; assay: as above
Method in brief: as §2

Escherichia coli IAI1 [8] = assay: fold change of Putrescine concentration vs plate DMSO controls (fold change (ratio)); higher = more amine produced, active = hit call of the paper (significant change in both replicates, either direction)
Method in brief: as §2

[9] = system: Klebsiella aerogenes DSM 30053; assay: as above
Method in brief: as §2

Escherichia coli IAI1 [10] = assay: fold change of Cadaverine concentration vs plate DMSO controls (fold change (ratio)); higher = more amine produced, active = hit call of the paper (significant change in both replicates, either direction)
Method in brief: as §2

[11] = system: Klebsiella aerogenes DSM 30053; assay: as above
Method in brief: as §2

[12] = system: Ruminococcus gnavus DSM 108212; assay: fold change of 2-Phenylethylamine concentration vs plate DMSO controls (fold change (ratio)); higher = more amine produced, active = hit call of the paper (significant change in both replicates, either direction)
Method in brief: as §2

Row | SMILES | growth [1] | growth (Escherichia coli IAI1 [2]) | growth [3] | growth [4] | fold change of Histamine concentration [5] | fold change of Tryptamine concentration [6] | fold change of Tryptamine concentration [7] | fold change of Putrescine concentration (Escherichia coli IAI1 [8]) | fold change of Putrescine concentration [9] | fold change of Cadaverine concentration (Escherichia coli IAI1 [10]) | fold change of Cadaverine concentration [11] | fold change of 2-Phenylethylamine concentration [12]
1 | CCN[C@H]1CN(CCCOC)S(=O)(=O)c2sc(S(N)(=O)=O)cc21 [Brinzolamide] (20 µM) | 1.17 | 1.04 | 1 | 1.04 | 1 (inactive) | 1.02 (inactive) | 0.944 (inactive) | 1.05 (inactive) | 0.989 (inactive) | 1.01 (inactive) | 1 (inactive) | 0.899 (inactive)
2 | Cc1ccccc1C(=O)Nc1ccc(C(=O)N2CCCC(O)c3cc(Cl)ccc32)c(C)c1 (stereo not given) [Tolvaptan] (20 µM) | 1.16 | 0.991 | 0.985 | 1.06 | 1.05 (inactive) | 0.919 (inactive) | 0.964 (inactive) | 0.955 (inactive) | 1.01 (inactive) | 0.995 (inactive) | 1 (inactive) | 0.924 (inactive)
3 | C[C@]1(Cn2ccnn2)[C@H](C(=O)O)N2C(=O)C[C@H]2S1(=O)=O [Tazobactam] (20 µM) | 0.105 | 1 | 0.973 | 1.05 | 0.904 (inactive) | 0.703 (active) | 1.05 (inactive) | 1.05 (inactive) | 1.04 (inactive) | 0.989 (inactive) | 1.03 (inactive) | 1.1 (inactive)
4 | CS(=O)(=O)c1ccc(C2=C(c3ccccc3)C(=O)OC2)cc1 [Rofecoxib] (20 µM) | 1 | 0.962 | 0.973 | 1.1 | 0.981 (inactive) | 1.2 (inactive) | 1.08 (inactive) | 1.02 (inactive) | 0.99 (inactive) | 1.04 (inactive) | 1.01 (inactive) | 1.07 (inactive)
5 | O=C(CCNNC(=O)c1ccncc1)NCc1ccccc1 [Nialamide] (20 µM) | 0.952 | 0.991 | 1.02 | 0.89 | 1.03 (inactive) | 1.01 (inactive) | 1 (inactive) | 0.997 (inactive) | 1 (inactive) | 1.03 (inactive) | 0.998 (inactive) | 1.01 (inactive)
6 | N#Cc1ccc(Oc2ccc3c(c2)COB3O)cc1 [Crisaborole] (20 µM) | 1.06 | 0.983 | 1.02 | 1.12 | 0.998 (inactive) | 0.95 (inactive) | 0.688 (active) | 1.03 (inactive) | 0.987 (inactive) | 1 (inactive) | 0.994 (inactive) | 0.799 (inactive)
7 | CC(=O)OCC(=O)[C@@]1(O)CC[C@H]2[C@@H]3CCC4=CC(=O)CC[C@]4(C)[C@H]3[C@@H](O)C[C@@]21C [Cortisol acetate] (20 µM) | 1.13 | 1.03 | 1.04 | 1 | 0.896 (inactive) | 0.975 (inactive) | 0.979 (inactive) | 0.987 (inactive) | 0.993 (inactive) | 0.97 (inactive) | 1.01 (inactive) | 0.953 (inactive)
8 | CN1C(C(=O)Nc2ccccn2)=C(O)c2sccc2S1(=O)=O [Tenoxicam] (20 µM) | 1.03 | 1.04 | 0.975 | 1.18 | 1.07 (inactive) | 1.01 (inactive) | 1.01 (inactive) | 1.05 (inactive) | 1.01 (inactive) | 1.01 (inactive) | 0.977 (inactive) | 0.959 (inactive)
9 | CN(CCOc1ccc(CC2SC(=O)NC2=O)cc1)c1ccccn1 (stereo not given) [Rosiglitazone hydrochloride] (20 µM) | 1.05 | 1.15 | 0.983 | 1.05 | 0.998 (inactive) | 1.06 (inactive) | 1.08 (inactive) | 1.17 (inactive) | 0.993 (inactive) | 0.926 (inactive) | 1.03 (inactive) | 1.12 (inactive)
10 | CC1=Nc2ccc(Cl)cc2S(=O)(=O)N1 [Diazoxide] (20 µM) | 1.06 | 1.01 | 0.986 | 1.21 | 1.1 (inactive) | 1.09 (inactive) | 1.16 (inactive) | 0.991 (inactive) | 1.06 (inactive) | 0.943 (inactive) | 1.1 (inactive) | 1.35 (active)

Reference: the supplement of paper PMC12494721
